Test results taken from PubChem BioAssay.
Calls of active or inactive are those of the source. Unless noted, how the calls were made is not given here.

How the values were obtained:
[1] = compounds altering circadian rhythm period length – cell-based, LOPAC library, luminescence reporter (AID 2774); settings: circadian reporter cells, at 7 µM, actives lie on both sides;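 further: values are relative to mean of DMSO wells on each plate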
[2] = tested on: Hepatitis C virus NS3 helicase; assay: blockers of NS3h binding to ssDNA – biochemical, fluorescence polarization, LOPAC1280 library, primary screen (AID 687035; in the data active means inhibition above about 37%); settings: Purified HCV NS3 helicase, Cy5-dT15 ssDNA binding fluorescence polarization; stronger effect = higher value; concentration not given here
[3] = compounds altering Cy5-DNA-NS3h complex signal – biochemical, LOPAC1280, artefact control for HCV NS3 helicase inhibitor project (AID 687037); settings: Cy5-DNA-NS3h complex fluorescence interference counterscreen
[4] = viability loss with induced miR-34 in A549 – imaging, A549 dox-inducible miR-34, nuclei and caspase counts, primary screen (AID 1347080;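 active means compounds whose cell count with miR-34 switched on is under 0.7 times the count with it off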); settings: A549 miR-34 inducible, Hoechst nuclei count, 48 h
[5] = blockers of cellular phospholipid synthesis – cell-based, LOPAC library, screen 4, primary screen (AID 1347384); settings: animal cells, phospholipid biosynthesis inhibition screen; at 10 µM
[6] = galactose survival enhancers in mitochondrial complex I cybrids – cell-based, galactose medium, ATP luminescence, primary screen (AID 1645843;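 active means z-score of at least 1.8 in each of two replicates, scored against plate mean and spread of sample wells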;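 further: positive z means more ATP and so rescue of galactose-driven cybrid death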); settings: complex I mutant cybrid cells, 72 h, stronger effect = higher value
[7] = stronger effect = lower value, cell number ratio, induced over uninduced
[8] = measured here: relative caspase fold change +Dox/-Dox
[9] = measured here: total cells with miR-34 induction, stronger effect = lower value
[10] = measured here: total cells without miR-34 induction

Row | Structure (SMILES) | period change [1] | inhibition [2] | fluorescence ratio (interference) [3] | fold change [4, 7] | fold change [4, 8] | cell count [4, 9] | cell count [4, 10] | outcome [5] | z-score [6]
1 | COc1ccc(NC(=O)/C=C/c2ccc(Cl)cc2)cc1 | -0.055 h (inactive) | -2% (inactive) | 1 (inactive) | 1.13 (inactive) | 0.89 | 7420 | 6550 | inactive | 0.42 (inactive)
2 | NCC(O)C1CCCCCCC1 (stereo unspecified) | -0.04 h (inactive) | -3% (inactive) | 1 (inactive) | 0.963 (inactive) | 1.08 | 9960 | 10300 | inactive | 0.085 (inactive)
3 | CN1CCCC1CCOC(C)(c1ccccc1)c1ccc(Cl)cc1 (stereo unspecified) | 0.12 h (inactive) | -3% (inactive) | 1 (inactive) | 1.24 (inactive) | 1.31 | 4130 | 3330 | inactive | -1.51 (inactive)
4 | OC1(c2ccc(Cl)cc2)CCN(Cc2c[nH]c3ccccc23)CC1 | 0.165 h (inactive) | -8% (inactive) | 0.9 (inactive) | 1.01 (inactive) | 1.16 | 7020 | 6940 | inactive | -0.735 (inactive)
5 | COc1cc(CC(=O)O)ccc1O | 0.03 h (inactive) | 1% (inactive) | 1 (inactive) | 1.05 (inactive) | 0.734 | 10100 | 9570 | inactive | 0.08 (inactive)
6 | O=C1CCC(c2ccc(-n3ccnc3)cc2)=NN1 | -0.075 h (inactive) | -1% (inactive) | 1 (inactive) | 1.07 (inactive) | 0.666 | 10200 | 9510 | inactive | -0.165 (inactive)
7 | CC1(C)CCC=[N+]1[O-] | -0.065 h (inactive) | -2% (inactive) | 1 (inactive) | 0.955 (inactive) | 0.876 | 9650 | 10100 | inactive | 0.285 (inactive)
8 | O=C(O)CCC(C(=O)O)N1C(=O)c2ccccc2C1=O (stereo unspecified) | -0.075 h (inactive) | -4% (inactive) | 1 (inactive) | 1.05 (inactive) | 0.915 | 10300 | 9760 | inactive | 0.255 (inactive)
9 | NOCC(=O)O | -0.075 h (inactive) | -1% (inactive) | 1 (inactive) | 1.12 (inactive) | 1.94 | 9990 | 8920 | inactive | 0.555 (inactive)
10 | CN1CC(O)C(O)C(O)C1CO (stereo unspecified) | 0.06 h (inactive) | -3% (inactive) | 1 (inactive) | 0.95 (inactive) | 1.01 | 10300 | 10800 | inactive | 0.28 (inactive)
11 | N=C(N)c1ccccc1 | -0.055 h (inactive) | -2% (inactive) | 1 (inactive) | 1.03 (inactive) | 1.99 | 10800 | 10500 | inactive | 0.605 (inactive)
12 | O=[N+]([O-])c1ccc(CSc2ncnc3c2ncn3[C@@H]2O[C@H](CO)[C@H](O)C2O)cc1 (stereo partly specified) | -0.085 h (inactive) | -4% (inactive) | 0.9 (inactive) | 1.12 (inactive) | 0.942 | 10500 | 9340 | inactive | 1.67 (inactive)
13 | O=C(O)[C@H]1NCCC[C@H]1C(=O)O | 0.06 h (inactive) | -2% (inactive) | 1 (inactive) | 1.06 (inactive) | 2.09 | 10400 | 9820 | inactive | 0.52 (inactive)
14 | Oc1ccccc1O | -0.735 h (inactive) | -1% (inactive) | 1 (inactive) | 1.03 (inactive) | 1.8 | 7780 | 7580 | inactive | -1.42 (inactive)
15 | NC1(C(=O)O)CCc2cc(C(=O)O)ccc21 (stereo unspecified) | 0.185 h (inactive) | -1% (inactive) | 1 (inactive) | 0.993 (inactive) | 1.76 | 10900 | 11000 | inactive | 0.185 (inactive)
16 | CCN(c1nc(N)c(C(=O)N=C(N)N)nc1Cl)C(C)C | -0.06 h (inactive) | -2% (inactive) | 1 (inactive) | 1.19 (inactive) | 1.19 | 5200 | 4360 | inactive | -1.38 (inactive)
17 | CCC1(O)CC2CN(CCc3c([nH]c4ccccc34)[C@@](C(=O)OC)(c3cc4c(cc3OC)N(C)C3[C@]45CCN4CC=C[C@@](CC)([C@@H](OC(C)=O)[C@]3(O)C(=O)OC)[C@H]45)C2)C1 (stereo partly specified) | 0.43 h (inactive) | -2% (inactive) | 1 (inactive) | 1.18 (inactive) | 0.644 | 1680 | 1430 | inactive | -1.17 (inactive)
18 | CC(N)(Cc1ccc(O)cc1)C(=O)O (stereo unspecified) | -0.14 h (inactive) | -1% (inactive) | 0.9 (inactive) | 1 (inactive) | 0.646 | 9440 | 9440 | inactive | 1.32 (inactive)
19 | OC[C@H]1NC[C@@H](O)[C@@H]1O | -0.11 h (inactive) | -3% (inactive) | 1 (inactive) | 0.888 (inactive) | 1.22 | 8680 | 9770 | inactive | 0.015 (inactive)
